From PubChem BioAssay AID1671202 (University of Kansas High Throughput Screening Laboratory, 2021) come the findings set out here.

Each structure is given as a SMILES string. Screen size: about 190,000 compounds; about 6,900 (3.6%) were called active. Rule as the data show it: active = inhibition above about 50%; inactive = the rest. The list comes from a sample in which actives are over-represented; it also holds similar structures and randomly drawn compounds.

The target in this assay is Huntingtin (Homo sapiens) (UniProt P42858). The assay can be described thus: mutant huntingtin-calmodulin interaction inhibitors – biochemical, AlphaScreen, primary screen (AID 1671202).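 Also: 0% = both proteins with DMSO and 100% = one protein alone.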 The note with it: AlphaScreen His-mHTT/GST-CaM binding, luminescence; at 15 µM, active compounds read high.
Sequence of Huntingtin (Homo sapiens) (P42858 whole entry, looked up, stated change not applied): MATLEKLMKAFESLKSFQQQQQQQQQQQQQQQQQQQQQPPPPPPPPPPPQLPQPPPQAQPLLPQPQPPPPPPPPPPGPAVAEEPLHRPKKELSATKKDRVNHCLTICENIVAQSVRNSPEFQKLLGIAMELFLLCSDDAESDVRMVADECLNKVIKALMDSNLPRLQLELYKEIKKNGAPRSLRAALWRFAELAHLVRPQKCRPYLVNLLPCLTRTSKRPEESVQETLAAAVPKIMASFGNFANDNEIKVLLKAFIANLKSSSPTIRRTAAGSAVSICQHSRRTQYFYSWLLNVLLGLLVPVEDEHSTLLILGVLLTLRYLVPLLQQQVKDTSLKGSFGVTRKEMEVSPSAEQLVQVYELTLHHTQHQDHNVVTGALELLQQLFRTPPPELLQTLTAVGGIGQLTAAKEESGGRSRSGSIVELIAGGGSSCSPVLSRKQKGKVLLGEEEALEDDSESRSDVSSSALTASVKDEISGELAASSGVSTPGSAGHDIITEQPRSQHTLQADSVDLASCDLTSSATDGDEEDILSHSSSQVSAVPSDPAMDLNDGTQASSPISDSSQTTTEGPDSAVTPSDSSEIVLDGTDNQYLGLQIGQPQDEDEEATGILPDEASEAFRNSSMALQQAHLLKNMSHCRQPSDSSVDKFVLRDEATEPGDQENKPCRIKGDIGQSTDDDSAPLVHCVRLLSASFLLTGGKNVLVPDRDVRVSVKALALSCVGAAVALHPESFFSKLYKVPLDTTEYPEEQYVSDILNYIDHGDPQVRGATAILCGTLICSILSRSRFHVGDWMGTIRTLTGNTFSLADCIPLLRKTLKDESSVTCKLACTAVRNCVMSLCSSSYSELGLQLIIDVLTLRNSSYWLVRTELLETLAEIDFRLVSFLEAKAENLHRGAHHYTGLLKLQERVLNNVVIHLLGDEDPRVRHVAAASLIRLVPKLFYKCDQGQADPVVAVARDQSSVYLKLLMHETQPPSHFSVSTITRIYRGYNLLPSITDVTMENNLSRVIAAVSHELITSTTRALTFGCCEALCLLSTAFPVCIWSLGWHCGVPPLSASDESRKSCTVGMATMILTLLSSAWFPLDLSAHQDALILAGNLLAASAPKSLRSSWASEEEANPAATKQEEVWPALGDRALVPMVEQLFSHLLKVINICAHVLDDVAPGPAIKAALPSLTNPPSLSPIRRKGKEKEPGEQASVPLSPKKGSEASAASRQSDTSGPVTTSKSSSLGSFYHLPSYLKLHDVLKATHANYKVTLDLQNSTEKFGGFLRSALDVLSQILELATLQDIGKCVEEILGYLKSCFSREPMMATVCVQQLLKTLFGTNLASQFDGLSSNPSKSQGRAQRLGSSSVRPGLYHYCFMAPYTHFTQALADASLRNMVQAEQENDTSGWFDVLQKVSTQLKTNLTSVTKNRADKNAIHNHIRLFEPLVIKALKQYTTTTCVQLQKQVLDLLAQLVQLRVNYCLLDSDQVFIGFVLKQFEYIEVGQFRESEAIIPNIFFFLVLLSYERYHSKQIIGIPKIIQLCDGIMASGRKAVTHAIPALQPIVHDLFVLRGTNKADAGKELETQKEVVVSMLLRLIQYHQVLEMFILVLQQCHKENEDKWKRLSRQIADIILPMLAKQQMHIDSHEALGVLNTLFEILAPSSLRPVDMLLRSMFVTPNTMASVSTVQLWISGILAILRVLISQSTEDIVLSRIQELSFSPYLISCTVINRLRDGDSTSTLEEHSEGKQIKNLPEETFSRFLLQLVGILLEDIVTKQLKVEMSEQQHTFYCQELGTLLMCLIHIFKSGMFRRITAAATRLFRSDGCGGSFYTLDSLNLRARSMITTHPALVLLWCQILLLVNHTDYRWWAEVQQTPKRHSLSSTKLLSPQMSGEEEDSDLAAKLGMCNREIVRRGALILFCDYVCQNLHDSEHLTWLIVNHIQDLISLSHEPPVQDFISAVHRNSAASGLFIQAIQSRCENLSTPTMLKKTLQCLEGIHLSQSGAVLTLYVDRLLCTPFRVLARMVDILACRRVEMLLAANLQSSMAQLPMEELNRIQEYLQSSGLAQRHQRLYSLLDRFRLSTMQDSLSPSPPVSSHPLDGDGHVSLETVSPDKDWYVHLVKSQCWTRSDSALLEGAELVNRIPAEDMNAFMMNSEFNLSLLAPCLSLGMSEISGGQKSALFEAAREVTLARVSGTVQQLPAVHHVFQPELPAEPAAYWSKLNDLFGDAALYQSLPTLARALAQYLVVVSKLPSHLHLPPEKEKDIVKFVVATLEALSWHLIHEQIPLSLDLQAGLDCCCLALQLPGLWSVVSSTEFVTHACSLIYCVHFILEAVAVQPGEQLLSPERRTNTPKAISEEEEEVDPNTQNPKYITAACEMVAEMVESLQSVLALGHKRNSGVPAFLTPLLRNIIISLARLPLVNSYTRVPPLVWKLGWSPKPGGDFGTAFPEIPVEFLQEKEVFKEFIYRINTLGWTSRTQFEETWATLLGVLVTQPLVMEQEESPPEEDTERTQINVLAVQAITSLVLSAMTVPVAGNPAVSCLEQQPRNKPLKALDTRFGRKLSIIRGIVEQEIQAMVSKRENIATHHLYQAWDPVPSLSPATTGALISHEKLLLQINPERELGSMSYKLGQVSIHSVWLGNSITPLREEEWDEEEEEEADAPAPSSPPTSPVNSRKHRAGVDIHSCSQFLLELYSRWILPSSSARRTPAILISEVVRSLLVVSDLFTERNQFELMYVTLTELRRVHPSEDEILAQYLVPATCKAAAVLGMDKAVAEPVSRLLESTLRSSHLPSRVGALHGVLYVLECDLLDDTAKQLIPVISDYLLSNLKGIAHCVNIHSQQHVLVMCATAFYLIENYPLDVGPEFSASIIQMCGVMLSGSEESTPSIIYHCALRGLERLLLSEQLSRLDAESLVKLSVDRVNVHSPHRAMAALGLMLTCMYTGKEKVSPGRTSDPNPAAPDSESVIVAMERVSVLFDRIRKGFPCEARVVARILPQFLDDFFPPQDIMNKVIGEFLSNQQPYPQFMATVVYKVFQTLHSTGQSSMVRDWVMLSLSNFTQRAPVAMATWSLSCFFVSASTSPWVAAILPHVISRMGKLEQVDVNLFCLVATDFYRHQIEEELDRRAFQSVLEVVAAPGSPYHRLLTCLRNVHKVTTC
For the molecule `CC(C)C(=O)Nc1c2c(nn1-c1ccc(Cl)cc1)CSC2`, the inhibition is -5% (inactive).

For the molecule `COc1ccc(C2C=C(c3ccc(C)cc3)Nc3nnnn32)cc1` (centres undefined), the inhibition is -16% (inactive).

For `N#Cc1nc(-c2ccco2)oc1N1CCN(C(=O)c2ccccc2F)CC1`, the inhibition is -5.8% (inactive).

As to `COc1cc(-c2ccc(O)c(O)c2)cc(=O)c2c(C)oc(C)c12`, the inhibition is 49% (inactive).

Regarding `CCOc1ccc2nc(C(=O)Nc3ccc(Br)cc3)sc2c1`, the inhibition is -2% (inactive).

Regarding `COC(=O)Nc1nc(CC(=O)NCc2nc3ccccc3[nH]2)cs1`, the inhibition is -0.6% (inactive).

For the molecule `CN(C)C(=O)c1cc2c(s1)CCC(C(=O)NCc1ccccc1Cl)C2` (centres undefined), the inhibition was 3.06% (inactive).

For `COc1ccc(C(=O)Nc2ccc(-n3nncc3-c3ccccc3)cc2)cc1`, the inhibition was 18% (inactive).

As for `Cn1nc(COc2ccccc2)c2c1CCN(C(=O)Nc1ccccc1F)C2`, the inhibition is 16.9% (inactive).

Regarding `COc1ccc(-c2cc3nc4c(c(=O)n3[nH]2)CN(C(=O)CSc2ccccc2)CC4)cc1`, the inhibition is 9.49% (inactive).

Consider `Cc1cccc2c(C(=O)N3CCOCC3)cc(-c3ccccc3)nc12`, for which the inhibition was 26.2% (inactive).

As for `O=C(Nc1ccc2c(c1)OCO2)N1CCOc2ccccc21`, the inhibition was 7.08% (inactive).

With `N#Cc1cccc(S(=O)(=O)NCCC2CCN(C(=O)c3ccccc3)CC2)c1`, the inhibition is 34.6% (inactive).

Consider `C=CCSC1=C(C#N)C(c2ccco2)C(C(=O)Nc2ccccc2OC)=C(C)N1` (centres undefined), for which the inhibition was 8% (inactive).

As for `CC(=O)NC(=Nc1nc(C)cc(C)n1)Nc1cccc(C)c1C`, the inhibition is 0% (inactive).

As to `COc1ccc(C(=O)N2CCN(c3ccc(Cl)cc3[N+](=O)[O-])CC2)cc1Br`, the inhibition is 14.9% (inactive).

`Cc1cc2[nH]c(C(=O)Nc3cc(F)c(F)c(F)c3)c(CN(C)C)c2s1`: the inhibition was 8.9% (inactive).

As for `COc1ccc(C2CC(O)(C#Cc3ccccc3)C(C)C(c3ccc(OC)cc3)N2)cc1` (centres undefined), the inhibition is 100% (active).

Consider `CC1C(=O)N(c2ccc(Br)cc2)CCN1C(=O)C1CCCC1` (centres undefined), for which the inhibition is -6.1% (inactive).

Consider `COc1ccc(OCc2noc(-c3cccc(F)c3)n2)cc1`, for which the inhibition is -9.7% (inactive).

With `CCn1c(C2CCN(C(=O)Nc3ccc(Br)c(C)c3)C2)nc2cccnc21` (centres undefined), the inhibition was 25.2% (inactive).

For `O=C1OC(c2ccco2)=N/C1=C/c1ccc2c(c1)OCO2`, the inhibition is 29% (inactive).

Consider `O=C(c1cccs1)N1CCN(c2cc(-c3cccnc3)[nH]n2)CC1`, for which the inhibition is -4.79% (inactive).

As for `O=C1C=CC(=NOC(=O)/C=C/c2ccccc2)C=C1`, the inhibition was 100% (active).

Regarding `CC(C)(C)C(O)CCNC(=O)c1cccc(F)c1` (centres undefined), the inhibition is -16.4% (inactive).

With `Cc1ccc(OCCOCCN2CCOCC2)c([N+](=O)[O-])c1`, the inhibition was 2% (inactive).

Turning to `CC(C)C[C@@H](COCc1ccc(Cl)cc1)N1CCN(C(=O)c2ccc(Cl)cc2Cl)CCC1=O`, the inhibition is 86% (active).

In the case of `CCCC1c2cccn2CCN1C(=O)Nc1ccccc1C` (centres undefined), the inhibition was 6.33% (inactive).

For `CN1CCN(C(=O)c2cc3c(=O)n(C)ccc3n2C)CC1`, the inhibition is -9.9% (inactive).

Turning to `Cc1c(Cl)cccc1NC(=O)c1ccc(F)c(S(=O)(=O)N2CCCC2)c1`, the inhibition is 3% (inactive).

In the case of `O=C(Nc1nc(-c2ccc([N+](=O)[O-])cc2)cs1)c1ccc(Cl)cc1`, the inhibition was 0.3% (inactive).

For the molecule `COc1cc(C=C2SC(=S)N(c3ccc(O)cc3)C2=O)ccc1O`, the inhibition was 58.5% (active).

For `CCCCC[C@H](C)N1C[C@@H](COCc2ccccc2)Oc2cc(N3CCC[C@@H]3CO)ccc2S1(=O)=O`, the inhibition is 3.5% (inactive).

On to `COc1ccc(-n2nc3cc(C)c(NC(=O)c4ccccc4F)cc3n2)cc1`, for which the inhibition is -3.4% (inactive).

Regarding `CCNC(=O)C1Cc2ccc(OC)cc2N2CCN(Cc3ccc(Cl)cc3)CC12` (centres undefined), the inhibition is 93.9% (active).

For `Cc1ccc(C(=O)Nc2cnc(N3CCCCC3)nc2)c(C)c1`, the inhibition was 9.7% (inactive).

As to `O=C(O)COc1ccccc1C(c1c[nH]c2ccccc12)c1c[nH]c2ccccc12`, the inhibition is 88.9% (active).

Regarding `CC(C)n1cnc2cc(CNC(=O)c3ccccn3)ccc21`, the inhibition is 14% (inactive).

Consider `COC(=O)c1ccc(Oc2coc3c4c(ccc3c2=O)OCN(c2ccc(OC)cc2OC)C4)cc1`, for which the inhibition was 54.7% (active).

Consider `COc1cc2c(-c3ccccc3)c(C)oc2cc1CN1CCN(c2ncccn2)CC1`, for which the inhibition was 62.2% (active).

Take `Cc1ccc(C2=NC3(CCCCC3)N(CC(=O)Nc3cccc(C)c3)C2=O)cc1`: the inhibition is 0.12% (inactive).

Consider `CC(=O)Nc1nonc1N1C(=N)S/C(=C\c2ccc(-c3cccc(F)c3)o2)C1=O`, for which the inhibition is 57% (active).

In the case of `CCN1C(=O)CCc2cc(NC(=O)c3sccc3C)ccc21`, the inhibition was -2.8% (inactive).

Take `Cc1nc(-c2ccc(N3CCN(C(=O)C4CCCO4)CC3)nc2)no1` (centres undefined): the inhibition was -5.6% (inactive).

For `Cc1ccccc1Cc1c(C)nc2c(C(=O)NC3CCCCC3)cnn2c1C`, the inhibition is 3% (inactive).

Regarding `COc1ccc(-n2c3c(cc(C(=O)N4CCOCC4)c2=O)C(=O)CC(C)(C)C3)cc1`, the inhibition was -1% (inactive).

Take `Oc1ccc(Cl)cc1C1CC(c2ccccc2)=NC2(CCNCC2)N1` (centres undefined): the inhibition was 7.96% (inactive).

As to `CCn1nnc2c(N3CCN(C(=O)Nc4ccccc4C(F)(F)F)CC3)ncnc21`, the inhibition is -3.4% (inactive).

Regarding `O=[N+]([O-])c1ccc(N2CCN(S(=O)(=O)c3ccc(Br)s3)CC2)cc1`, the inhibition was 7% (inactive).

Take `COc1cccc(OC)c1OCCOc1cccc(Cl)c1Cl`: the inhibition was -101% (inactive).

`O=C(CC(C(=O)O)N1CCNCC1)Nc1ccc(OC(F)F)cc1` (centres undefined): the inhibition was -16.1% (inactive).

For `CC1(C)c2ccccc2N(CCO)C12C=Cc1cc([N+](=O)[O-])ccc1O2` (centres undefined), the inhibition was 62% (active).

For `c1cc(N2CCCCCC2)ncc1-c1noc(CN2CCCC2)n1`, the inhibition is 15.8% (inactive).

In the case of `COc1cccc(C2CC(c3cccc(Cl)c3)n3nc(N)nc3N2)c1` (centres undefined), the inhibition was 30.3% (inactive).

As for `CN(C)Cc1c(O)ccc2c1OC(=Cc1cccs1)C2=O`, the inhibition was 1.1% (inactive).

Consider `CN(C)c1ncccc1NC(=O)c1ccc(C#N)cc1`, for which the inhibition was 4.1% (inactive).

In the case of `CC(C)c1ccc(N2CC(C(=O)N(C)Cc3ccccc3)CC2=O)cc1` (centres undefined), the inhibition is 56.5% (active).

With `CCCCN1C[C@H](c2ccc(Br)cc2)[C@@H](CC(=O)Nc2ccc(Br)cc2)C1=O`, the inhibition is 96.5% (active).

Regarding `COc1ccc(C=C2Oc3cc(OC(=O)c4ccc5c(c4)OCO5)ccc3C2=O)c(OC)c1OC`, the inhibition is 3.6% (inactive).

The term inhibition denotes the drop in the measured response relative to a control, in per cent.
